Test results from PubChem BioAssay (NCI).
About 83,000 compounds went through this panel and 20% of them were active in at least one assay; those are over-represented in the sample as a whole.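 Percent growth is the endpoint: 0 to 100 indicates growth inhibition (40 means 60% inhibition), 0 means no net growth, and negative values indicate cell death.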 Unmarked numbers belong to inactive results. Activity calls are given as the source filed them. The calls were made as follows: active = growth percent below 10; inactive = the rest.

What follows are molecules tested on HL-60(TB) leukemia (assay: NCI-60 one-dose screen, 48 h (100 = growth as untreated, 0 = no growth, -100 = all killed)). Conditions: 10 µM unless noted.

| Compound | growth |
| --- | --- |
| COC(=O)C1CCCN1C(=O)[C@@H]1CCCN1C(=O)[C@H](Cc1c[nH]c2ccccc12)NC(=S)Nc1cc(C(F)(F)F)cc(C(F)(F)F)c1 (stereo partly specified) | -43.8% (active) |
| CC(C)(C)N1CC(OC(N)=O)C1 | 110% |
| CCn1c(Cc2ccccc2Nc2c(Cl)cccc2Cl)nnc1SCC(=O)Nc1cccc(OC)c1 | 53.6% |
| O=C1/C(=C/c2ccc(O)cc2)COc2ccc(O)c(O)c21 | -19.3% (active) |
| COc1ccc(/C=C2\NC(=O)NC2=O)cc1O | 102% |
| CC(C)N1C(=O)/C(=c2\sc3n(c2=O)C2C(NN=3)N(C)C(=O)N2C)c2ccccc21 (stereo unspecified) | 25.8% |
| CN1CCN(Cc2ccc(C(=O)Nc3cncc(C#Cc4cnc(N)c5ccccc45)c3)cc2C(F)(F)F)CC1 | -71.5% (active) |
| C=C1C(=O)O[C@@H]2[C@H]3[C@H](COC(C)=O)[C@@H](OC(C)=O)C[C@H]3C(=C)[C@@H](O)C[C@@H]12 | 78.9% |
| COc1cc(C2CC(c3ccc(C)cc3)=NN2C=O)ccc1Oc1nc2c(c(=O)n(C)c(=O)n2C)n1C (stereo unspecified) | 111% |
| CC1C(=O)CCCC1=O | 118% |
| CC(N)C(Cc1ccc(Cl)cc1)c1ccc(Cl)cc1 (stereo unspecified) | 25.9% |
| NS(=O)(=O)c1ccc(N/C=C/C(=O)c2cc3ccccc3oc2=O)cc1 | 100% |
| O=C(Nc1cccnc1)c1ccc2ccc3ccc(C(=O)Nc4cccnc4)nc3c2n1 | 37.1% |
| O=C(O)Cc1ccc(O)c(O)c1 | 82.1% |
| CCOc1ccc2nc(SCc3nc4n(n3)S(=O)(=O)c3ccccc3N4C)sc2c1 | 12.9% |
| O=C(N/N=C(\CS(=O)(=O)c1ccccc1)c1cc2cc(Br)ccc2oc1=O)c1ccccc1 | 119% |
| COc1ccc(-c2nnc(SCC(=O)Nc3ccc(C(=O)/C=C/c4cc(OC)c(OC)c(OC)c4)cc3)n2-c2ccccc2)cc1OC | 46.1% [100 µM] |
| Cc1cc(CC(C)CC(C)(C)C)n(O)c(=O)c1 (stereo unspecified) (tested in a mixture with another compound) | -27.7% (active) |
| Cn1c(=O)c(F)c(Nc2ccc(I)cc2F)c2c(=O)n(C[C@@H](O)CO)cnc21 | 15.8% |
| CCc1ccc(Nc2cc(C)c3ccc(O)cc3n2)cc1 | 33.9% |
| C=C(C)[C@@H]1CC[C@]2(C(=O)OCCOCCOCC[P+](c3ccccc3)(c3ccccc3)c3ccccc3)CC[C@]3(C)[C@H](CC[C@@H]4[C@@]5(C)CC[C@H](OC(C)=O)C(C)(C)[C@@H]5CC[C@]43C)[C@@H]12 | -62.3% (active) |
| CC(C)(C)n1cc(-c2ccnc(NCCNS(=O)(=O)c3ccc(O)cc3)c2)c(-c2cccc(O)c2)n1 | 101% |
| O=C(Nc1ccc(Nc2ncccn2)cc1)NC1C=c2ccccc2=CC1 (stereo unspecified) | 74.1% |
| CCOC(=O)CNN | 113% |
| CC(=O)Nc1ccc(-c2cc3c(NCc4ccc(F)cc4)ncnc3s2)cc1 | 89.1% |
| COC(=O)c1c2c(c(C)[n+]([O-])c1C)C(=O)C=C(NCc1ccc(Br)cc1)C2=O | -19.4% (active) |
